Assay results: PubChem BioAssay AID463173 (ICCB-Longwood Screening Facility, Harvard Medical School, 2010)
About 4,300 (8.3%) of roughly 52,000 compounds were called active. The sample holds actives, similar compounds and a random draw of the others, so the mix is not that of the screen. A number with no mark means an inactive call. No stated cut-off is given here; in the data, active means survival mostly below about 52% (no sharp cut-off); inactive means mostly above about 56%.

tested on: DeltatarO mutant; assay: growth inhibition of S. aureus wild type versus tarO mutant, primary screen, teichoic acid synthesis inhibitors, RN4220, OD600 (AID 463173); conditions: OD600, 18 h, hits give low values, screened at 18.75 µg/mL (by protocol)

SMILES | survival
CC(Oc1ccc(F)cc1)C(=O)Nc1cc(-c2ccc(F)c(F)c2)no1 (stereo unspecified) | 59%
CCN(CC)S(=O)(=O)c1ccc2c(c1)N(CC(=O)NCCc1ccccc1)C(=O)CO2 | 76%
COc1cc(Nc2ncnc3onc(-c4ccc(Cl)cc4)c23)cc(OC)c1 | 94%
CCc1ccc(N2C(=O)CSC23C(=O)N(Cc2cccc(F)c2)c2ccccc23)cc1 (stereo unspecified) | 124%
COc1ccccc1N1CCN(c2cc(C)nc3nncn23)CC1 | 81%
O=C(Cc1ccccc1)N(Cc1cccnc1)c1nc2ccc(Cl)cc2s1 | 72%
Cc1ccc2nc(NC(=O)c3cc(=O)c4cc(C)c(C)cc4o3)sc2c1 | 54%
Cc1ccc(-c2nc3ccccn3c2Nc2ccc3c(c2)OCCO3)s1 | 79%
Cn1nnnc1SCCCNCc1cccc(OCc2ccccc2)c1 | 85%
Cc1cc(C)cc(NC(=O)CCCc2nc(-c3ccccc3Cl)no2)c1 | 89%
Cc1ccc(C)c(S(=O)(=O)c2nnn3c2nc(N2CCCCC2)c2sccc23)c1 | 60%
c1coc(CNc2ncnc3sc4c(c23)CCCC4)c1 | 107%
O=C1CSC(=O)N1CCOc1ccc(F)cc1 | 80%
Cc1ccc(S(=O)(=O)Cc2nc(-c3ccc(C(=O)NCCCOC(C)C)cc3)oc2C)cc1 | 72%
CCCCOC(=O)c1ccc(NC(=O)Cc2coc3ccc(C(C)C)cc23)cc1 | 69%
O=C(Nc1ccccc1C(F)(F)F)n1ncc2cc(Cl)ccc21 | 104%
COc1cccc(NC(=O)CCN2C(=O)c3ccccc3Sc3ncccc32)c1 | 102%
CC1(C)CC(=O)C2=C(C1)OC(N)=C(C#N)C2c1ccc2c(c1Cl)OCO2 (stereo unspecified) | 97%
COC(=O)CN(c1ccccc1Cl)S(C)(=O)=O | 52%
CC(C)S(=O)(=O)c1oc(-c2cccs2)nc1S(=O)(=O)c1ccc(F)cc1 | 9% (active)
CCOc1ccc(-c2nonc2NC(=O)c2ccccc2C)cc1 | 107%

SMILES | survival
C/C(=C\C(=O)c1cccnc1)Nc1ccccc1O | 103%
CCc1ccccc1NC(=O)c1cc(S(=O)(=O)N2CCc3ccccc32)ccc1F | 95%
Cc1cccc(NC(=O)Cn2c(=O)sc3ccccc32)c1 | 109%
CCCS(=O)(=O)c1ncc(Cl)c(C(=O)Nc2scc(-c3ccccc3)c2C(=O)OCC)n1 | 25% (active)
COc1ccc(-c2csc(=Nc3ccccc3)n2CCO)cc1F | 58%
Cc1ccc(CNC(=O)CCN2C(=O)COc3ccc(C)cc32)cc1 | 50% (active)
CC(C)(C)C(=O)CSc1nc2ccsc2c(=O)n1Cc1ccccc1F | 126%
COc1cc(CNCCSc2nnnn2C)ccc1OCc1ccc(F)cc1 | 122%
COc1ccc(OC)c(CCNc2ncnc3onc(-c4ccc(Cl)cc4)c23)c1 | 94%
Cc1nn(C)c2c1c(-c1ccccc1)cc(=O)n2C(C)C(=O)NCCc1ccc(Cl)cc1 (stereo unspecified) | 99%
COc1cccc(NS(=O)(=O)c2ccc3[nH]cc(C(=O)N(C)C4CCCCC4)c(=O)c3c2)c1 | 98%
O=C(NCc1ccccc1Cl)C1CCCN(C(=O)c2cnn(-c3ccc(F)cc3)c2-n2cccc2)C1 (stereo unspecified) | 67%
Cc1cc(OCC(=O)NCCc2nc3ccccc3[nH]2)cc(C)c1Cl | 44% (active)
CCc1ccc(OC(C)c2nc(-c3ccc(-n4cccc4)cc3)no2)cc1 (stereo unspecified) | 48%
O=C(Nc1c(C(=O)N2CCN(c3ccccc3)CC2)oc2ccccc12)c1ccco1 | 37% (active)
CCCCNC(=O)C1CCN(Cc2cccc(OC)c2O)CC1 | 78%
O=C(Nc1cccs1)Nc1ccc(F)cc1F | 83%
CCOC(=O)c1ccc(N2C(=O)c3n[nH]c(-c4cccs4)c3C2c2cccc(F)c2)cc1 (stereo unspecified) | 105%
COCCNC(=O)c1ccc2c(=O)n(CCOC)c(SCC(=O)c3c[nH]c4ccccc34)nc2c1 | 17% (active)
COc1ccc(C2=C(C)C(N3CCC(C(=O)NCc4ccc(C)o4)CC3)=NS2(=O)=O)cc1 | 74%
CCCCCCSc1ncc(C#N)c(N)n1 | 84%

SMILES | survival
Cc1ccccc1N(C)S(=O)(=O)c1nnc(NC(=O)C(C)C)s1 | 69%
O=C(Nc1ccc2c(c1)N(C1CCCC1)C(=O)c1ccccc1S2)c1ccc(F)cc1 | 66%
CCCN(C(=O)CCc1nc(-c2ccccc2F)no1)c1ccc(CC)cc1 | -7% (active)
O=S(=O)(Nc1cccc(-c2ccc(N3CCCCCC3)nn2)c1)c1ccccc1 | 6% (active)
COc1ccccc1NC(=O)C1=C(C)NC2=C(C(=O)CCC2)C1c1cc2c(cc1Br)OCO2 (stereo unspecified) | 44% (active)
Cc1oc2ncn(CC(C)C)c(=O)c2c1C(=O)Nc1cccc(C(F)(F)F)c1 | -1% (active)
Cc1noc(C)c1S(=O)(=O)Nc1ccc(C(=O)Nc2ccc(Br)cc2)cc1 | 36% (active)
Cc1cc(C(=O)Nc2c(C)nc3ccccn3c2=O)ccc1[N+](=O)[O-] | 92%
COc1ccc(Cl)cc1NC(=O)CSc1cc(C)[nH]c(=O)n1 | 80%
CCOc1ccccc1CN1CCc2nc(N3CCN(C)CC3)ncc2C1 | -2% (active)
Cc1ccc2oc(-c3ccc(C)c(NC(=O)/C=C/c4ccco4)c3)nc2c1 | 58%
CC1CCN(C(=O)CSc2nnc(-c3ccccc3Cl)o2)CC1 | 104%
CC(=O)c1ccc(N2CCN(c3ncnc4c3c(-c3ccccc3)cn4-c3ccc(Cl)cc3)CC2)cc1 | 91%
CCC(=O)N1CCc2cc(S(=O)(=O)NC(CC(C)C)C(=O)NCc3ccc(C)cc3)ccc21 (stereo unspecified) | 97%
CC(C)CCOc1ccc(Cn2c(=O)oc3ccccc32)cc1 | 127%
CCCn1c2ccccc2c2cnn(CC(=O)NC(C)CC)c(=O)c21 (stereo unspecified) | 72%
CCOC(=O)c1c(NC(=O)c2cc(-c3ccc(OC)c(OC)c3)on2)sc(C)c1C | 42% (active)
CCOC(=O)c1sc2ccccc2c1S(=O)(=O)Nc1ccc(OC)c(Cl)c1 | 89%
CC(C)(C)c1ccc(OCC(=O)Nc2c(C(=O)c3ccc(F)cc3)oc3ccccc23)cc1 | 99%
